# Source: PubChem BioAssay AID2314 (National Center for Advancing Translational Sciences (NCATS), 2010)
# Several values for one entry are separate records, joined by “and”; a condition that tells them apart may be missing. Equal entries are not always repeated. Out of some 300,000 compounds screened, about 37,000 (12%) were called active. Cut-off read from the data, not from the text of the source: active = max response mostly above about 13% (no sharp cut-off); inactive = mostly below about 14%. This excerpt belongs to a sample that is enriched for actives.
# Assay: Cycloheximide Counterscreen for Small Molecule Inhibitors of Shiga Toxin; note: read at 38.3 µM for the half of the compounds with a filed dose; 0% is about no effect
# Settings: cell reporter, cycloheximide protein synthesis inhibition counterscreen; active compounds read high
row,Structure (SMILES),max response
1,Cc1ccc(S(=O)(=O)c2nc(NCCCn3ccnc3)sc2Cl)cc1,-2.37% (inactive)
2,Nc1c(-c2cccc(Cl)c2)cnn1-c1cccc([N+](=O)[O-])c1,17.2% (active)
3,COc1ccc(NC(=O)CSc2nc(SC)ns2)c(OC)c1,42.1% (active)
4,Clc1ccc(-c2nc3ccccn3c2CN2CCSCC2)cc1,12.2% (inactive)
5,Cc1cccc(NC(=O)c2cccc(C(=O)Nc3cccc(C)c3C)n2)c1C,-2.9% (inactive)
6,CCOC(=O)c1cc2ccccc2n1CC(=O)c1ccccc1,1.26% (inactive)
7,CCC(C)(C)NC(=O)CN(C(=O)C(=O)Nc1ccc2c(c1)OCCO2)C(C)(C)CC,-5.87% (inactive)
8,CS(=O)(=O)c1ccc2nc(NC(=O)CN3CCCCCC3)sc2c1,-1.48% (inactive)
9,CCCCNC(=O)CCNC(=O)c1ccc(C(C)(C)C)cc1,5.17% (inactive)
10,COc1cc2c(C(=O)N(C)c3cc(Cl)ccc3OC)cn(C)c(=O)c2cc1OC,-3.47% (inactive)
11,O=C(NNc1c2ccccc2nc2ccccc12)c1cc2ccccc2cc1O,-1.17% (inactive)
12,Cn1c(=O)[nH]c(=O)c2c1nc(CN1CCN(c3ccccc3F)CC1)n2CCc1ccccc1,2.36% (inactive)
13,O=C(/C=C/NCc1ccc(F)cc1)c1ccccc1,53.1% (active)
14,COc1ccccc1N1N=C(c2cccs2)CC1c1ccccc1 (configuration not stated),6.34% (inactive)
15,O=C(N/N=C/c1cccnc1)c1cc2ccccc2cc1O,35.6% (active)
16,C/C=C/c1ccc(OCCCCN2CCC(C)CC2)c(OC)c1,0.514% (inactive)
17,CCN(CC)N=Nc1cccc(NC(C)=O)c1,15.1% (active)
18,O=S(=O)(Cc1noc(-c2ccc(OC(F)(F)F)cc2)n1)c1ccc(F)cc1,22.3% (active)
19,CN(C)c1nnnn1-c1ccc(Cl)cc1,-4.44% (inactive)
20,Cc1ccc(S(=O)(=O)CC(=O)Nc2nnc(C)s2)cc1,-6.45% (inactive)
21,O=c1c2ccccc2nc2n1C(CSCc1ccccc1)CS2 (configuration not stated),-1.46% (inactive)

row,Structure (SMILES),max response
1,COc1cc(/C=N/NC(=O)c2cccnc2)ccc1OC(=O)c1cccc(Br)c1,-6.4% (inactive)
2,O=C(NCc1ccco1)/C(=C/c1ccco1)NC(=O)c1ccccc1,-7.97% (inactive)
3,O=S(=O)(c1ccc(-c2ccno2)s1)N1CCCCC1,-3.51% (inactive)
4,Cc1ccccc1OCC(=O)Nc1nc(C)c(C(=O)N(C)C)s1,7.85% (inactive)
5,COc1cccc(NC(=O)c2ccc(Cn3cc([N+](=O)[O-])cn3)o2)c1,1.95% (inactive)
6,O=C(C[n+]1cc(Br)cc2ccccc21)c1ccc(F)cc1,3.72% (inactive)
7,O=C1CC(Sc2ncn[nH]2)C(=O)N1c1ccccc1 (configuration not stated),-3.41% (inactive)
8,Nc1nonc1-n1nnc(C(=O)N/N=C/c2c[nH]c3ccccc23)c1-c1ccccc1,6.03% (inactive)
9,Cc1ccccc1N1CC(C(=O)Nc2nnc(SCCC3OCCO3)s2)CC1=O (configuration not stated),0.819% (inactive)
10,COc1cc(C(=S)N2CCOCC2)cc(OC)c1OC(=O)c1cc([N+](=O)[O-])c(C)c([N+](=O)[O-])c1,-3.02% (inactive)
11,S=C(NCCCc1ccccc1)Nc1ccc(Br)cc1,9.21% (inactive)
12,CCNc1ccc(C(=O)OCC(=O)N2c3ccccc3NC(=O)C2(C)C)cc1[N+](=O)[O-],-4.72% (inactive)
13,COc1ccc(-c2nc3cc([N+](=O)[O-])ccc3o2)cc1OC,24% (active)
14,CCN(CC(=O)NCc1cccs1)C(=O)c1cccc(S(=O)(=O)Nc2ccccc2OC)c1,-1.21% (inactive)
15,Cc1ccccc1N/N=C/c1ccc(N2CCOCC2)cc1,21.1% (active)
16,CN(CCOc1ccccc1)Cc1nc2cc(Cl)ccc2c(=O)[nH]1,2.21% (inactive)
17,CCOC(=O)C1CCN(Cc2nnc(-c3cccc(Br)c3)o2)CC1,-0.93% (inactive)
18,Cc1ccc(C(=O)OCc2nc(N)nc(Nc3ccccc3C)n2)cc1,-0.878% (inactive)
19,CN(C)c1ccc(/C=C/C(=O)c2ccc(O)cc2)cc1[N+](=O)[O-],61.3% (active)
20,O=C(c1cccc(S(=O)(=O)Nc2ccccc2Cl)c1)N1CCN(C(=O)c2ccco2)CC1,-0.249% (inactive)
21,OCCC(O)CO (configuration not stated),-4.13% (inactive) and -5.85% (inactive) and -2.71% (inactive)

row,Structure (SMILES),max response
1,O=C(CSc1nnc(SCc2ccc(Cl)cc2)s1)N/N=C/c1ccccc1Cl,12.5% (active)
2,CC(C)C(=O)Nc1cccc(NC(=O)c2ccc([N+](=O)[O-])cc2Cl)c1,27.7% (active)
3,COc1ccc(-c2cc(C(=O)N3CCN(c4ccc(F)cc4)CC3)no2)cc1,-1.58% (inactive)
4,CCN1CCN(CCNC(=O)c2ccc3c(c2)NC(=O)/C(=C\c2ccc(OC)c(OC)c2)S3)CC1,1.31% (inactive)
5,Cc1ccc(S(=O)(=O)N2CCN(C(=O)N3CCOCC3)CC2)c(C)c1,-0.587% (inactive)
6,CCOC(=O)C1CCN(Cc2c(C(=O)N3CCOCC3)nc3c(C)cccn23)CC1,-0.834% (inactive)
7,O=C(CSc1nc2ccccc2o1)N1c2ccccc2Sc2ccc(Cl)cc21,-1.63% (inactive)
8,COC(=O)c1ccc(C23CC4(C2)[C@H](CN(Cc2cccnc2)[C@@H]4c2ccccc2)C3c2ccc(Cl)nc2)cc1 (some centres not stated),-2.32% (inactive)
9,O=C(Nc1cccc(-c2nc3ccccc3[nH]2)c1)c1ccc(C(=O)Nc2cccc(-c3nc4ccccc4[nH]3)c2)cc1,48.3% (active)
10,COc1ccccc1Nc1nc(N)nc(CN(C)C2CCCCC2)n1,-1.19% (inactive)
11,COc1ccc(-c2c(NC(=O)c3ccco3)oc3ccc(Cl)cc3c2=O)cc1,1.49% (inactive)
12,N#CC1(NC(=O)COC(=O)CCN=C2NS(=O)(=O)c3ccccc32)CCCCC1,-3.22% (inactive)
13,CCOC(=O)N1CCN(C(=O)CSc2ccc(Cl)cc2)CC1,20.3% (active)
14,COC(=O)c1cc(S(=O)(=O)Nc2ccc(C)c(F)c2)c[nH]1,1.38% (inactive)
15,Cc1ccc(CCN2CC(C(=O)NCCc3ccccc3)CC2=O)cc1 (configuration not stated),20.4% (inactive)
16,CC(NCc1ccccc1OC1CCCC1)c1ccccc1 (configuration not stated),-1.87% (inactive)
17,Cc1ccc(NC(=O)Cc2nnc(SCC(=O)Nc3nncs3)n2C)cc1,-3.09% (inactive)
18,COc1ccc2c(c1)CCc1cn3ncc(C#N)c3nc1-2,-3.03% (inactive)
19,O=C(c1ccc(F)cc1)N1CCC(n2nnc3ccccc32)CC1,50% (active)
20,COc1ccc(/C=N/NC(=O)C(C)N(c2ccc(OC)cc2)S(C)(=O)=O)cc1 (configuration not stated),-4.86% (inactive)
